The text below walks through data of the supplement of paper PMC12494721.

Common to all, as to details: incubation time: 27 h, anaerobic, 37 °C
Experiment [1] has as its system Clostridium sporogenes DSM 1664. Description: growth (OD595) fold change vs plate DMSO controls (fold change (ratio)); higher = more growth. Summed up: (§1)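 Growth is the fold change relative to the median of plate DMSO controls. Readings came from anaerobic mGAM cultures in 96-well plates grown for 27 h at 37 °C and read at 595 nm. They were blank-subtracted, corrected for compound background with 20 µM compound solutions in water, and converted to OD with a calibration factor of 5. Values are means of 2 biological replicates, and fold changes above 1.5 were set to NA.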

The test system of experiment [2] is Escherichia coli IAI1. Described as above. Summed up: as §1
Experiment [3] deals with Klebsiella aerogenes DSM 30053. The experiment is described as above. Summed up: as §1
In experiment [4] the test system is Ruminococcus gnavus DSM 108212. The description is as above. Summed up: as §1
Experiment [5] has as its system Klebsiella aerogenes DSM 30053. In words: fold change of Histamine concentration vs plate DMSO controls (fold change (ratio)); higher = more amine produced, active = hit call of the paper (significant change in both replicates, either direction). Summed up: (§2)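 Amines were quantified by LC–triple-quadrupole MS in dynamic MRM mode against external calibration curves, with drift correction within each batch. The samples were whole anaerobic mGAM cultures of four gut bacterial strains, grown for 27 h at 37 °C in 80 µL wells and extracted with cold acetonitrile/methanol with 0.1% formic acid, then centrifuged. Values are reported as fold change over DMSO controls on the same plate. The mean of 2 biological replicates is given.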

Experiment [6] concerns Clostridium sporogenes DSM 1664. In words: fold change of Tryptamine concentration vs plate DMSO controls (fold change (ratio)); higher = more amine produced, active = hit call of the paper (significant change in both replicates, either direction). Summed up:
as §2

For experiment [7], the system named is Ruminococcus gnavus DSM 108212. The description is as above. Summed up:
as §2

Experiment [8] concerns Escherichia coli IAI1. Description: fold change of Putrescine concentration vs plate DMSO controls (fold change (ratio)); higher = more amine produced, active = hit call of the paper (significant change in both replicates, either direction). Summed up:
as §2

Experiment [9] has as its system Klebsiella aerogenes DSM 30053. The experiment is described as above. Summed up: as §2
The subject of experiment [10] is Escherichia coli IAI1. Description: fold change of Cadaverine concentration vs plate DMSO controls (fold change (ratio)); higher = more amine produced, active = hit call of the paper (significant change in both replicates, either direction). Summed up:
as §2

Experiment [11] relates to Klebsiella aerogenes DSM 30053. The description is as above. Summed up:
as §2

Experiment [12] relates to Ruminococcus gnavus DSM 108212. In words: fold change of 2-Phenylethylamine concentration vs plate DMSO controls (fold change (ratio)); higher = more amine produced, active = hit call of the paper (significant change in both replicates, either direction). Summed up: as §2

Each structure is given as a SMILES string. Structures can show the parent of a compound that is named as a salt.

`CC1(C)[C@H](C(=O)O)N2C(=O)C[C@H]2S1(=O)=O` [Sulbactam] (20 µM): the growth worked out at 0.592 in [1], 1.19 in [2], 0.976 in experiment [3] and 1.21 in experiment [4]. In addition, in [5], the “fold change of Histamine concentration” value was 1.05 (inactive). Besides, the “fold change of Tryptamine concentration” value in experiment [6] and in experiment [7] was 1.07 (inactive) throughout. Also, the “fold change of Putrescine concentration” value was 1.14 (inactive) in [8] and 0.983 (inactive) in [9]. For the same molecule, the “fold change of Cadaverine concentration” value in [10] is 0.985 (inactive); in experiment [11] it was 1.01 (inactive). Further, the “fold change of 2-Phenylethylamine concentration” value in [12] was 1.08 (inactive).
`CC(C)(C)NCC(O)COc1cccc2c1CC(O)C(O)C2` (centres undefined) [Nadolol] (20 µM): the growth was 1.08 in experiment [1], 0.986 in [2], 1.03 in experiment [3] and 0.969 in [4]. In addition, the “fold change of Histamine concentration” value in [5] is 0.981 (inactive). Moreover, the “fold change of Tryptamine concentration” value is 1.08 (inactive) in experiment [6] and 1.02 (inactive) in experiment [7]. Also, the “fold change of Putrescine concentration” value in experiment [8] is 1.06 (inactive); in experiment [9], 0.988 (inactive). Also, the “fold change of Cadaverine concentration” value in [10] and in experiment [11] was 1 (inactive) in each case. Further, the “fold change of 2-Phenylethylamine concentration” value in experiment [12] is 0.971 (inactive).
For the molecule `CC(C)(c1ccc(O)cc1)c1ccc(O)cc1` [Bisphenol A] (20 µM), the growth in [1] turned out to be 0.972; in experiment [2] it was 1.04; in experiment [3], 1; in [4], 0.996. For the same molecule, the “fold change of Histamine concentration” value in experiment [5] is 1.01 (inactive). Further, the “fold change of Tryptamine concentration” value in [6] was 0.959 (inactive); in [7], 0.976 (inactive). Moreover, the “fold change of Putrescine concentration” value is 0.981 (inactive) in experiment [8] and 0.988 (inactive) in experiment [9]. The entries for the “fold change of Cadaverine concentration” value in experiment [10] and in experiment [11] were 0.991 (inactive) and 0.985 (inactive), respectively. The “fold change of 2-Phenylethylamine concentration” value in experiment [12] is 0.942 (inactive).
As for `CC(C(=O)O)c1ccc2c(c1)[nH]c1ccc(Cl)cc12` (centres undefined) [Carprofen] (20 µM), the growth is 1.05 in experiment [1], 1.02 in experiment [2], 0.996 in experiment [3] and 1.1 in [4]. In addition, the “fold change of Histamine concentration” value in experiment [5] is 1.07 (inactive). The “fold change of Tryptamine concentration” value is 0.958 (inactive) in experiment [6] and 1.03 (inactive) in [7]. For the same molecule, the results for the “fold change of Putrescine concentration” value in [8] and in experiment [9] were 1.05 (inactive) and 0.99 (inactive), respectively. Besides, the figures for the “fold change of Cadaverine concentration” value in experiment [10] and in experiment [11] were 1.03 (inactive) and 0.995 (inactive), respectively. For the same molecule, the “fold change of 2-Phenylethylamine concentration” value in experiment [12] was 1.06 (inactive).
Consider `CC(C)N1CCN(c2ccc(OCC3COC(Cn4cncn4)(c4ccc(Cl)cc4Cl)O3)cc2)CC1` (centres undefined) [Terconazole] (20 µM), for which the growth in [1] came out at 1.12; in experiment [2], 1; in experiment [3], 1.01; in experiment [4], 1. Also, the “fold change of Histamine concentration” value in experiment [5] was 0.996 (inactive). Moreover, the figures for the “fold change of Tryptamine concentration” value in experiment [6] and in [7] were 0.976 (inactive) and 1 (inactive), respectively. In addition, the entries for the “fold change of Putrescine concentration” value in experiment [8] and in experiment [9] were 1 (inactive) and 0.993 (inactive), respectively. The “fold change of Cadaverine concentration” value was 0.989 (inactive) in [10] and 1 (inactive) in experiment [11]. Further, in experiment [12], the “fold change of 2-Phenylethylamine concentration” value was 0.977 (inactive).
As for `CN(C)CCC=C1c2ccccc2CCc2ccccc21` [Amitryptiline hydrochloride] (20 µM), the growth in experiment [1] turned out to be 1.05; in experiment [2], 1.04; in experiment [3], 1.06; in experiment [4], 1.12. The “fold change of Histamine concentration” value in [5] was 0.911 (inactive). The “fold change of Tryptamine concentration” value is 0.996 (inactive) in [6] and 0.973 (inactive) in experiment [7]. The “fold change of Putrescine concentration” value in experiment [8] is 1.01 (inactive); in experiment [9], 0.936 (inactive). Also, the “fold change of Cadaverine concentration” value was 1.01 (inactive) in [10] and 1.02 (inactive) in experiment [11]. Besides, the “fold change of 2-Phenylethylamine concentration” value in [12] was 1.01 (inactive).
As for `CC(=O)O[C@@]12CO[C@@H]1C[C@H](O)[C@@]1(C)C(=O)[C@H](O)C3=C(C)[C@@H](OC(=O)[C@H](O)[C@@H](NC(=O)OC(C)(C)C)c4ccccc4)C[C@@](O)([C@@H](OC(=O)c4ccccc4)[C@H]21)C3(C)C` [Docetaxel] (20 µM), the growth in [1] worked out at 0.864; in experiment [2], 1; in experiment [3] it was 1.03; in [4] it was 1.05. The “fold change of Histamine concentration” value in experiment [5] was 1.05 (inactive). Moreover, the “fold change of Tryptamine concentration” value was 0.991 (inactive) in [6] and 1 (inactive) in experiment [7]. Further, the “fold change of Putrescine concentration” value was 1.02 (inactive) in experiment [8] and 1.01 (inactive) in experiment [9]. In addition, the entries for the “fold change of Cadaverine concentration” value in experiment [10] and in experiment [11] were 1.02 (inactive) and 0.998 (inactive), respectively. Also, the “fold change of 2-Phenylethylamine concentration” value in experiment [12] is 0.956 (inactive).
Consider `CC(C)OC(=O)CCC/C=C\C[C@@H]1[C@@H](CC[C@@H](O)CCc2ccccc2)[C@H](O)C[C@@H]1O` [Latanoprost] (20 µM), for which the growth came out at 0.975 in [1], 1 in experiment [2], 0.984 in experiment [3] and 1.44 in experiment [4]. In addition, the “fold change of Histamine concentration” value in experiment [5] was 1.11 (inactive). Also, the entries for the “fold change of Tryptamine concentration” value in experiment [6] and in experiment [7] were 0.828 (inactive) and 0.542 (active), respectively. Moreover, the “fold change of Putrescine concentration” value in [8] is 0.928 (inactive); in experiment [9], 1.04 (inactive). The “fold change of Cadaverine concentration” value in [10] is 0.939 (inactive); in experiment [11] it was 1 (inactive). In addition, in experiment [12], the “fold change of 2-Phenylethylamine concentration” value is 0.649 (inactive).
For `NC(=O)c1cccnc1` [Nicotinamide] (20 µM), the growth was 0.909 in experiment [1], 0.979 in [2], 0.964 in experiment [3] and 0.672 in [4]. In addition, the “fold change of Histamine concentration” value in [5] was 0.994 (inactive). Besides, the figures for the “fold change of Tryptamine concentration” value in experiment [6] and in experiment [7] were 0.971 (inactive) and 0.993 (inactive), respectively. The figures for the “fold change of Putrescine concentration” value in experiment [8] and in experiment [9] were 1.02 (inactive) and 0.896 (inactive), respectively. For the same molecule, the “fold change of Cadaverine concentration” value is 1 (inactive) in experiment [10] and 1.1 (inactive) in [11]. Further, the “fold change of 2-Phenylethylamine concentration” value in [12] is 0.953 (inactive).
Regarding `CC(C(=O)O)c1ccc2c(c1)Cc1cccnc1O2` (centres undefined) [Pranoprofen] (20 µM), the growth is 1.01 in experiment [1], 1.06 in [2], 1.03 in experiment [3] and 0.92 in experiment [4]. For the same molecule, in experiment [5], the “fold change of Histamine concentration” value was 0.978 (inactive). For the same molecule, the “fold change of Tryptamine concentration” value in experiment [6] was 0.985 (inactive); in [7], 0.95 (inactive). The “fold change of Putrescine concentration” value is 0.95 (inactive) in experiment [8] and 1.01 (inactive) in experiment [9]. In addition, the “fold change of Cadaverine concentration” value is 0.993 (inactive) in experiment [10] and 1.01 (inactive) in [11]. Further, in experiment [12], the “fold change of 2-Phenylethylamine concentration” value was 0.94 (inactive).
With `O=C(O)CCC(=O)c1ccc(-c2ccccc2)cc1` [Fenbufen] (20 µM), the growth in [1] came out at 1.02; in experiment [2], 1.02; in experiment [3] it was 0.996; in experiment [4] it was 0.921. In experiment [5], the “fold change of Histamine concentration” value was 0.97 (inactive). The “fold change of Tryptamine concentration” value in [6] was 0.991 (inactive); in experiment [7] it was 1.04 (inactive). The results for the “fold change of Putrescine concentration” value in experiment [8] and in experiment [9] were 1.04 (inactive) and 0.989 (inactive), respectively. For the same molecule, the “fold change of Cadaverine concentration” value in experiment [10] was 0.969 (inactive); in experiment [11], 0.998 (inactive). Also, the “fold change of 2-Phenylethylamine concentration” value in experiment [12] is 1.06 (inactive).
Consider `COc1cc(C(=O)NC2CCCNC2)cc(OC)c1OC` (centres undefined) [Troxipide] (20 µM), for which the growth in experiment [1] turned out to be 0.822; in experiment [2], 1.02; in experiment [3], 0.99; in experiment [4], 0.845. Also, the “fold change of Histamine concentration” value in experiment [5] was 0.989 (inactive). Also, the “fold change of Tryptamine concentration” value was 1.03 (inactive) in experiment [6] and 1.06 (inactive) in experiment [7]. For the same molecule, the “fold change of Putrescine concentration” value was 0.965 (inactive) in experiment [8] and 0.983 (inactive) in experiment [9]. For the same molecule, the “fold change of Cadaverine concentration” value in experiment [10] is 0.978 (inactive); in experiment [11] it was 0.996 (inactive). Besides, in experiment [12], the “fold change of 2-Phenylethylamine concentration” value is 1.02 (inactive).
